{"source": "PubChem BioAssay (NCATS)", "note": "Inconclusive results are not listed. Unmarked numbers belong to inactive results. Active and inactive are the calls of the source. Calls follow the shape of the dose curve; as a rule, active = well fitted curve in the direction sought with a large enough effect; inconclusive = small, poorly fitted or top-dose-only effect, or another doubt; inactive = no such curve, though single readings can be large; an effect the other way counts as inactive or inconclusive.", "data": [{"tested_on": "not listed separately", "test": "Validation screen for small molecules that induce DNA re-replication in MCF 10A normal breast cells (AID 463097); also: 0% is about no effect; nearly all actives have a fitted effect of over 60% in size", "settings": "MCF 10A cells, DNA re-replication phenotype imaging; series mostly up to 46.1 µM; re-replication induction: at the top concentration", "how_it_was_run": "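MCF 10A cells exposed to compound 48 hr at 37 C, 5% CO2, then Hoechst-stained 40 min. Laser-scanning imaging of nuclear DNA content (405 nm ex, 500-530 nm em); re-replication scored as rise in nuclei with elevated fluorescence intensity.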", "units": {"re-replication induction": "%"}, "values": [{"smiles": "O=C(O)C1CN(CCCP(=O)(O)O)CCN1", "note": "(configuration not stated)", "re-replication induction": 0.911}, {"smiles": "CN(C)C(=O)/N=N/C(=O)N(C)C", "re-replication induction": 9.85}, {"smiles": "Cc1cccc(C)c1OCC(N)C(C)C", "note": "(configuration not stated)", "re-replication induction": 3.25}, {"smiles": "C=CCn1c(=O)c2c(nc(-c3ccc(S(=O)(=O)O)cc3)n2C)n(C)c1=O", "re-replication induction": 2.05}, {"smiles": "O=C(O)c1cccnc1C(=O)O", "re-replication induction": -2.79}, {"smiles": "Cc1nc(N=Nc2cc(S(=O)(=O)O)c3cc([N+](=O)[O-])cc(S(=O)(=O)O)c3c2)c(COP(=O)(O)O)c(C=O)c1O", "re-replication induction": -10.7}, {"smiles": "Cn1c(=O)c2[nH]c(C3CCCC3)nc2n(C)c1=O", "re-replication induction": 10.3}, {"smiles": "C[C@@]1(C2CCCC2)Cc2cc(OCC(=O)O)c(Cl)c(Cl)c2C1=O", "re-replication induction": 1.3}, {"smiles": "N=C(N)SCCN", "re-replication induction": -0.957}, {"smiles": "COc1ccc(-c2ccc(N)[n+](CCCC(=O)O)n2)cc1", "re-replication induction": -1.95}, {"smiles": "CC(N)(Cc1ccc(O)c(O)c1)C(=O)O", "note": "(configuration not stated)", "re-replication induction": -2.09}, {"smiles": "NCCC1CCCC(CCN)N1", "note": "(configuration not stated)", "re-replication induction": -1.89}, {"smiles": "O=c1[nH]c(=O)c2nc3ccccc3nc2[nH]1", "re-replication induction": 6.22}, {"smiles": "CCCn1c(=O)c2c(ncn2C)n(CCC)c1=O", "re-replication induction": 0.661}, {"smiles": "CC(=O)NNC(=O)N1Cc2ccccc2Oc2ccc(Cl)cc21", "re-replication induction": -4.49}, {"smiles": "CCSC(=N)N", "re-replication induction": -0.728}, {"smiles": "NC(Cc1cccc(-c2ccccc2CP(=O)(O)O)c1)C(=O)O", "note": "(configuration not stated)", "re-replication induction": -3.31}, {"smiles": "COC(=O)C(C)(N)Cc1ccc(O)cc1", "note": "(configuration not stated)", "re-replication induction": -8.13}, {"smiles": "NCCCCN", "re-replication induction": -0.316}, {"smiles": "C[C@@H](NCCc1ccc(O)cc1)[C@@H](O)c1ccc(O)cc1", "re-replication induction": -0.145}, {"smiles": "NC1C=CC=C(C(=O)O)C1", "note": "(configuration not stated)", "re-replication induction": -4.22}, {"smiles": "CCCN(CCc1ccccc1)C1CCc2c(O)cccc2C1", "note": "(configuration not stated)", "re-replication induction": 4.81}, {"smiles": "CC1C(=O)N(C)C(=O)c2nc[nH]c21", "note": "(configuration not stated)", "re-replication induction": -8.96}, {"smiles": "O=C(O)Cc1ccc(O)c(O)c1", "re-replication induction": 6.98}, {"smiles": "CC1CCN=C(N)S1", "note": "(configuration not stated)", "re-replication induction": 0.0211}]}, {"molecular_target": "Ubiquitin carboxyl-terminal hydrolase 2 (Homo sapiens) (UniProt O75604)", "sequence (O75604 whole entry, looked up)": "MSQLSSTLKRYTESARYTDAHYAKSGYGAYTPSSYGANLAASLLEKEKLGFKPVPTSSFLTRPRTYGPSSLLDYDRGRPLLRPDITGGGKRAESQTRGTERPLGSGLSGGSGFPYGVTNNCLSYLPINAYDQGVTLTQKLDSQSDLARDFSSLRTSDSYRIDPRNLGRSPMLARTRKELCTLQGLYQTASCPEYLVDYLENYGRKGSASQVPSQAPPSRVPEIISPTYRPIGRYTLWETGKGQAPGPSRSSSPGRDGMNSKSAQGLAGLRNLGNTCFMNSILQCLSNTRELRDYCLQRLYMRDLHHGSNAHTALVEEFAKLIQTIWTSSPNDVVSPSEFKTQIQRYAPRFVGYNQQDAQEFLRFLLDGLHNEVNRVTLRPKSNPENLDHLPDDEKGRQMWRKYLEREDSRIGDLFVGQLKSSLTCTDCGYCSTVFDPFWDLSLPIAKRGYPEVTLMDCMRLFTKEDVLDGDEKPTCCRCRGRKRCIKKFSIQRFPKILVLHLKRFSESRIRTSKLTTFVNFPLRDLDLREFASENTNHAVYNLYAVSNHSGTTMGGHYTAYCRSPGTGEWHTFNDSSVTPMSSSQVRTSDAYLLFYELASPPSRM", "test": "qHTS Validation Assay for Inhibitors of Ubiquitin-specific Protease USP2a Using CHOP2 as the Reporter (AID 463106); also: potency is read from the fitted curve at half-maximal effect;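 as to activity, negative = inhibition: plate controls were DMSO for no effect and full inhibition by NEM for full effect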", "settings": "USP2a cleavage of CHOP2 reporter, enzymatic; series mostly up to 38.3 µM; activity, negative = inhibition: at the top concentration", "how_it_was_run": "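Readout was coupled fluorescence (Ex 485/Em 531 nm), read 60 min after adding 25 nM final Ub-CHOP2 and 25 nM reporter substrate. Beforehand, 10 nM final USP2 core had 30 min at RT with compound in pH 8.0 buffer. Curves were fitted after normalization to NEM and flagged for artifacts using time-zero reads.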", "units": {"activity, negative = inhibition": "%"}, "values": [{"smiles": "O=C(O)C1CN(CCCP(=O)(O)O)CCN1", "note": "(configuration not stated)", "activity, negative = inhibition": -7.1}, {"smiles": "CCCC(=O)NCCc1c2n(c3ccc(OC)cc13)CCCc1ccccc1-2", "activity, negative = inhibition": -2.23}, {"smiles": "CN(C)C(=O)/N=N/C(=O)N(C)C", "activity, negative = inhibition": -0.782}, {"smiles": "C[C@H]1CC2C3CCC4=CC(=O)C=C[C@]4(C)[C@@]3(Cl)[C@@H](O)C[C@]2(C)[C@@]1(O)C(=O)CO", "note": "(some centres not stated)", "activity, negative = inhibition": 0.12}, {"smiles": "OC[C@H]1O[C@H](n2cnc3c(N[C@H]4CCC[C@@H]4O)ncnc32)[C@H](O)[C@@H]1O", "activity, negative = inhibition": 1.43}, {"smiles": "Cc1cccc(C)c1OCC(N)C(C)C", "note": "(configuration not stated)", "activity, negative = inhibition": 3.05}, {"smiles": "N[C@H](C(=O)O)[C@H](Cc1ccccc1)C(=O)O", "activity, negative = inhibition": 0.557}, {"smiles": "O=c1onc2cnc3ccccc3n12", "activity, negative = inhibition": 0.103}, {"smiles": "C=CCn1c(=O)c2c(nc(-c3ccc(S(=O)(=O)O)cc3)n2C)n(C)c1=O", "activity, negative = inhibition": 0.517}, {"smiles": "O=C(O)c1cccnc1C(=O)O", "activity, negative = inhibition": -7.6}, {"smiles": "Cc1nc(N=Nc2cc(S(=O)(=O)O)c3cc([N+](=O)[O-])cc(S(=O)(=O)O)c3c2)c(COP(=O)(O)O)c(C=O)c1O", "activity, negative = inhibition": 3.2}, {"smiles": "Cn1c(=O)c2[nH]c(C3CCCC3)nc2n(C)c1=O", "activity, negative = inhibition": -0.816}, {"smiles": "C[C@@]1(C2CCCC2)Cc2cc(OCC(=O)O)c(Cl)c(Cl)c2C1=O", "activity, negative = inhibition": 3.63}, {"smiles": "N=C(N)SCCN", "activity, negative = inhibition": 1.63}, {"smiles": "COc1ccc(-c2ccc(N)[n+](CCCC(=O)O)n2)cc1", "activity, negative = inhibition": -1.34}, {"smiles": "CC(N)(Cc1ccc(O)c(O)c1)C(=O)O", "note": "(configuration not stated)", "activity, negative = inhibition": 1.67}, {"smiles": "C=C1C[C@@]23CC[C@H]4[C@@](C)(CCC[C@@]4(C)C(=O)OC4OC(CO)C(O)C(O)C4O)[C@@H]2CC[C@]1(OC1OC(CO)C(O)C(O)C1OC1OC(CO)C(O)C(O)C1O)C3", "note": "(some centres not stated)", "activity, negative = inhibition": 0.0107}, {"smiles": "NCCC1CCCC(CCN)N1", "note": "(configuration not stated)", "activity, negative = inhibition": 7.24}, {"smiles": "C[C@]12C=CC(=O)C=C1CC[C@@H]1C2=CC[C@]2(C)[C@@H](C(=O)CN3CCN(c4cc(N5CCCC5)nc(N5CCCC5)n4)CC3)CC[C@@H]12", "activity, negative = inhibition": -0.886}, {"smiles": "O=c1[nH]c(=O)c2nc3ccccc3nc2[nH]1", "activity, negative = inhibition": 15.8}, {"smiles": "CCCn1c(=O)c2c(ncn2C)n(CCC)c1=O", "activity, negative = inhibition": -0.198}, {"smiles": "CC(=O)NNC(=O)N1Cc2ccccc2Oc2ccc(Cl)cc21", "activity, negative = inhibition": -0.544}, {"smiles": "CCSC(=N)N", "activity, negative = inhibition": -0.293}, {"smiles": "CCc1ccc2c(-c3cccc(Cl)c3)nc(=O)n(CC)c2n1", "activity, negative = inhibition": -0.772}, {"smiles": "O=C(O)C1=CC(=C(c2ccc(O)c(C(=O)O)c2)c2ccc(O)c(C(=O)O)c2)C=CC1=O", "Potency": "1040 nM (active)"}, {"smiles": "Brc1c(Br)c(Br)c2[nH]cnc2c1Br", "activity, negative = inhibition": -4.74}, {"smiles": "NC(Cc1cccc(-c2ccccc2CP(=O)(O)O)c1)C(=O)O", "note": "(configuration not stated)", "activity, negative = inhibition": 3.41}, {"smiles": "COC(=O)C(C)(N)Cc1ccc(O)cc1", "note": "(configuration not stated)", "activity, negative = inhibition": 0.0455}, {"smiles": "C=CC1(C)CC(=O)C2(O)C(C)(O1)C(OC(C)=O)C(O)C1C(C)(C)CCC(O)C12C", "note": "(configuration not stated)", "activity, negative = inhibition": 1.59}, {"smiles": "NCCCCN", "activity, negative = inhibition": 0.686}, {"smiles": "C[C@@H](NCCc1ccc(O)cc1)[C@@H](O)c1ccc(O)cc1", "activity, negative = inhibition": 0.982}, {"smiles": "NC1C=CC=C(C(=O)O)C1", "note": "(configuration not stated)", "activity, negative = inhibition": 0.675}]}]}
